Screening data: PubChem, National Center for Advancing Translational Sciences (NCATS)
Hits are enriched below; roughly 19% of the tested compounds scored in any of these assays.
KB-3-1 cytotox: KB-3-1 parental cell cytotoxicity | KB-3-1 viability, CellTiter-Glo ATP luminescence, 72 h | Potency, µM (series often up to 46.1 µM), actives largely listed as cytotoxic | 400,000 compounds, 1.4% hits | AID 1347075; further: nearly all actives have a fitted effect of over 60% in size
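Multi-concentration cytotoxicity screen in KB-3-1 cells grown in DMEM lacking phenol red with 10% FBS. After 72 h at 37 °C with compound, ATP-dependent luminescence was recorded.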
TDP1 cell CPT: growth inhibition of DT40 Tdp1-/-;hTDP1 cells with camptothecin (screen for TDP1 inhibitors). chicken DT40 Tdp1-/-;hTDP1 cells + 20 nM CPT, ATP luminescence, 48 h. Potency, µM (highest dose often 46.2 µM), inactives show at the highest dose activity change, negative = growth inhibition, most hits filed as inhibitors. 420,000 compounds, 12% hits. AID 686979; further: nearly all actives have a fitted effect of over 55% in size
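Chicken DT40 Tdp1-/- cells stably complemented with human TDP1 were seeded at 400 cells/well in medium containing 20 nM camptothecin, exposed to pin-transferred compounds, and grown at 37 °C for at least 48 hr. Viability was read as ATP luminescence.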
HT1080NT lethal: kills 2HG-producing HT-1080-NT fibrosarcoma cells; Potency, µM (top dose mostly 46.1 µM), for inactives: at the highest dose activity, negative = less viability, most hits filed as cytotoxic; 360,000 compounds, 1.6% hits; AID 686970; HT-1080-NT fibrosarcoma viability, CellTiter-Glo ATP luminescence, 48 h;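 further: NT is the 2HG producing partner of a matched IDH1 knockdown line; 0% = DMSO-treated cells and -100% = media-only wells without cells; nearly all actives have a fitted effect of over 55% in size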
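HT-1080-NT; 750 cells/well; 5% FBS RPMI; 48 h compound, 37 degrees C; CellTiter-Glo luminescence; curve fitting and curve-class assignment.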
TDP1 cell noCPT: qHTS for Inhibitors of human tyrosyl-DNA phosphodiesterase 1 (TDP1): qHTS in cells in absence of CPT; AID 686978, 2013; 420,000 compounds, 15% hits; Potency, µM (titrated, usually from 46.2 µM), for the others: top-dose activity change, negative = growth inhibition, usual class: inhibitors; DT40 Tdp1-/- hTDP1 cells, no CPT, ATP luminescence, 48 h; further: nearly all actives have a fitted effect of over 55% in size
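Readout: luminescence from CellTiter-Glo after 30 min in the dark at RT. Cells: DT40 Tdp1-/- with stable hTDP1, 400/well. Exposure: compounds alone, ≥48 hr, 37 °C.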
KB-V1 MDR tox: kills drug-selected multidrug resistant KB-V1 cells; 400,000 compounds, 3.4% hits; Potency, µM (series often up to 46.1 µM), hits mostly cytotoxic; KB-V1 MDR cells viability, CellTiter-Glo, 72 h; further: nearly all actives have a fitted effect of over 60% in size
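Drug-selected KB-V1 cells, grown in DMEM lacking phenol red with 10% FBS, receive compound titrations; after three days at 37 degrees C, surviving cell ATP is quantified by CellTiter-Glo luminescence and responses normalized and curve-fitted.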
HT1080 IDH1KD tx: HT-1080 IDH1 knockdown cell toxicity (counter line); HT-1080 IDH1 knockdown viability, ATP luminescence, 48 h; Potency, µM (titrated, usually from 46.1 µM), inactives show top-dose activity, negative = toxicity, most hits filed as cytotoxic; 360,000 compounds, 2% hits; AID 686971;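 further: 0% = DMSO wells and -100% = cell-free medium wells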
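Assay cells: HT-1080 with IDH1 knockdown, 750 per well, RPMI/5% FBS. Exposure: 48 h at 37 °C following 2 h pre-incubation. Read: CellTiter-Glo luminescence; fitted concentration-response, curve class assigned.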
The depositor's hits bear a star; i = inactive; ? = inconclusive; . = no result given. The call rests on the fitted dose curve; in most records, active means well fitted curve in the direction sought with a large enough effect; inconclusive means small, poorly fitted or top-dose-only effect, or another doubt; inactive means no such curve, though single readings can be large; an effect the other way counts as inactive or inconclusive. Unless noted, on the % scale 0 is the no-effect control and ±100 the full control effect; potency means the concentration at half of the fitted maximal effect.

SMILES	KB-3-1 cytotox	TDP1 cell CPT	HT1080NT lethal	TDP1 cell noCPT	KB-V1 MDR tox	HT1080 IDH1KD tx
COc1cccc2cc(C(=O)Nc3ccc(CC(=O)O)cc3)c(=O)oc12	i	.	.	.	i	.
CCOc1ccc(-c2cc(C(=O)NCc3ccc(OC)cc3)c3c(-c4ccc(F)cc4)[nH]nc3n2)cc1	i	0%	.	0%	?	.
COc1ccccc1CNC(=O)CCn1c(=O)c2ccccc2n(CC(=O)Nc2ccc(C)cc2)c1=O	i	?	.	?	i	.
O=C(NCc1ccc(F)cc1)c1ccc(S(=O)(=O)Nc2cccc(C(F)(F)F)c2)cc1	?	?	-15%	?	15µM*	-9%
Cc1ccccc1Oc1nc(-c2ccccn2)nc2ccccc12	i	4.1µM*	?	5.2µM*	9.2µM*	-27%
COc1ccc(OC)c(C2CC(=O)c3c([nH]c(C(=O)OCC4CCCCC4)c3C)C2)c1 (configuration not stated)	i	21µM*	.	?	i	.
CCC[C@@H](CN1CCC[C@H]1CN1C(N)=NC[C@H]1CC(C)C)N1C[C@@H](Cc2ccccc2)N(CCc2ccc(Cl)c(Cl)c2)C1=N	i	21µM*	-2%	?	i	-2%
O=C(NN1CCN(Cc2ccccc2Cl)CC1)c1ccc(Cl)cc1	i	?	6%	12µM*	?	-11%
CC(C)CNC(=O)C1C2C=CC(C2)C1C(=O)O (configuration not stated)	i	4%	0%	-4%	i	-4%
Cc1ccc(/C(N)=N/OC(=O)CCCc2ccccc2)cc1	i	-15%	13%	5%	?	8%
Cc1ccc(NC(=O)Cn2cccc2)cc1Cl	i	-26%	-7%	-20%	18µM*	-16%
CCCCCOc1ccc(CSCCNC(=S)Nc2ccccc2)cc1	i	-14%	11%	-28%	i	2%
CCCc1n(CC(O)COC2CCCCC2)c2ccccc2[n+]1C (configuration not stated)	?	7.3µM*	-6%	3.7µM*	i	-17%
Cc1csc(=Nc2ccccc2)n1Cc1ccco1	i	-7%	7%	?	i	6%
CN(C)CCCNc1ncnc2ccc(-c3ccc4c(c3)OCO4)cc12	i	.	.	.	i	.
CC(C)(C)NC(=O)c1cc(NC(=O)c2cccs2)cc(NC(=O)c2cccs2)c1	i	?	-18%	21µM*	?	-15%
CC(C)N(Cc1c(O)ccc2c(=O)c(-c3ccc(Cl)cc3)coc12)C(C)C	i	2.1µM*	?	8.2µM*	i	?
Cn1c(=O)c2c(-c3cccc(Br)c3)n(C(C)(C)CO)cc2n(C)c1=O	i	?	.	?	i	.
COC(=O)[C@]1(C)N[C@H](CN(C)C(C)=O)[C@@H]2C(=O)N(Cc3ccccc3)C(=O)[C@@H]21	i	-2%	16%	0%	?	17%
COc1ccc(CCNC(=O)CC(C)(C)CC2=NS(=O)(=O)c3ccccc3N2)cc1OC	i	-16%	-1%	16%	i	-1%
COc1ccc(CC(=O)NC2CC(=O)N(c3cccc(F)c3)C2)cc1OC (configuration not stated)	.	7%	.	0%	.	.
CCn1cc(C2CC(=O)NC2=O)c2ccccc21 (configuration not stated)	i	-5%	2%	1%	i	-1%
